Measured values reported in the supplement of paper PMC7695840.

What was measured:
[1] = tested on: Staphylococcus aureus MW2 delta-mecA (mecA-); experiment: normalized GFP fluorescence (growth of mecA- strain) (fraction of control range); higher = more growth of mecA- strain; settings: compound concentration: 150 uM; cefoxitin: subinhibitory; fluorescent label: GFP
Outline: (§1)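 Fluorescence from DsRed (540/590) and GFP (485/520) was recorded after 20 h of static growth at 37 °C and 90% humidity. The wells held a 1:1 mix of pre-induced S. aureus MW2 cells, gene-bearing with DsRed and gene-deleted with GFP, in LB with a daily-set subinhibitory antibiotic dose, dispensed at 5 µL/well onto 150 μM compound (1.5% DMSO) in 1536-well plates, single replicate. Each channel was scaled per plate between single-strain control medians, excluding plates with high untreated ratios and rows with DsRed/GFP >10.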

[2] = tested on: Staphylococcus aureus MW2 (mecA+); experiment: normalized DsRed fluorescence (growth of mecA+ strain) (fraction of control range); higher = more growth of mecA+ strain; settings: compound concentration: 150 uM; cefoxitin: subinhibitory; fluorescent label: DsRed
Outline: as §1

Row | Compound | normalized GFP fluorescence [1] | normalized DsRed fluorescence [2]
1 | COc1ccc(CN(CCN(C)C)c2ncccn2)cc1 | 0.471 | 0.813
2 | CCC(=O)OCC(=O)[C@@]1(OC(=O)CC)[C@@H](C)C[C@H]2[C@@H]3CCC4=CC(=O)C=C[C@]4(C)[C@@]3(Cl)[C@@H](O)C[C@@]21C | 0.322 | 0.958
3 | NC(=O)Cc1cccc(C(=O)c2ccccc2)c1N [Nepafenac] | 0.747 | 0.818
4 | CC1=C(C(=O)O)N2C(=O)[C@@H](NC(=O)[C@H](N)c3ccccc3)[C@H]2SC1 | 0.18 | 1.02
5 | CCCCOc1ccc(CC(=O)NO)cc1 [Bufexamac] | 0.312 | 0.828
6 | Nc1nc(NC2CC2)c2ncn([C@H]3C=C[C@@H](CO)C3)c2n1 | 0.288 | 0.69
7 | CCOc1cc([C@@H](CS(C)(=O)=O)N2C(=O)c3cccc(NC(C)=O)c3C2=O)ccc1OC | 0.254 | 0.579
8 | CCN(CC)CCOc1ccc2c(c1)C(=O)c1cc(OCCN(CC)CC)ccc1-2 | 0.282 | 0.512
9 | CCCS(=O)(=O)Nc1ccc(F)c(C(=O)c2c[nH]c3ncc(-c4ccc(Cl)cc4)cc23)c1F [Vemurafenib (PLX4032)] | 0.416 | 0.489
10 | Cn1ncnc1[C@H]1c2n[nH]c(=O)c3cc(F)cc(c23)N[C@@H]1c1ccc(F)cc1 [Talazoparib (BMN 673)] | 0.42 | 0.777
11 | COCCOC(=O)C1=C(C)NC(C)=C(C(=O)OC(C)C)C1c1cccc([N+](=O)[O-])c1 (centres undefined) | 0.032 | 0.85
12 | CNC(=C[N+](=O)[O-])NCCSCc1ccc(CN(C)C)o1 | 0.32 | 0.742
13 | CCc1cccc2c3c([nH]c12)C(CC)(CC(=O)O)OCC3 (centres undefined) | 0.0954 | 0.562
14 | C[C@]12CC[C@@H]3c4ccc(O)cc4C[C@@H](CCCCCCCCC[S+]([O-])CCCC(F)(F)C(F)(F)F)[C@H]3[C@@H]1CC[C@@H]2O (some centres undefined) | 0.185 | 0.667
15 | CC(O)C(=O)O.N (centres undefined) | 0.217 | 0.837
16 | COc1ccc2[nH]cc(CCNC(C)=O)c2c1 [Melatonin] | 0.484 | 0.734
17 | Nc1nc2ccc(OC(F)(F)F)cc2s1 | 0.622 | 0.37
18 | CC(=O)Oc1ccc(C(c2ccc(OC(C)=O)cc2)c2ccccn2)cc1 | 0.399 | 0.669
19 | Cc1nc(-c2ccc(OCC(C)C)c(C#N)c2)sc1C(=O)O [Febuxostat (Uloric)] | 0.0973 | 0.396

Row | Compound | normalized GFP fluorescence [1] | normalized DsRed fluorescence [2]
20 | CCOc1cc2ncc(C#N)c(Nc3ccc(OCc4ccccn4)c(Cl)c3)c2cc1NC(=O)/C=C/CN(C)C [Neratinib (HKI-272)] | 0.0386 | 0.921
21 | C[C@@H]1O[C@@H](OC[C@H]2O[C@@H](Oc3c(-c4ccc(O)c(O)c4)oc4cc(O)cc(O)c4c3=O)[C@H](O)[C@@H](O)[C@@H]2O)[C@H](O)[C@H](O)[C@H]1O [Rutin (Rutoside)] | 0.394 | 0.725
22 | CCc1cc(C(N)=S)ccn1 | 0.386 | 0.65
23 | CCOC(=O)[C@H](CCc1ccccc1)N[C@H]1CCCN2CCC[C@@H](C(=O)O)N2C1=O [Cilazapril monohydrate (Inhibace)] | 0.646 | 0.59
24 | O=C(OOC(=O)c1ccccc1)c1ccccc1 | 0.437 | 0.519
25 | c1ccc(CC2=NCCN2)cc1 | 0.234 | 0.835
26 | CCOC(=O)O[C@]1(C(=O)OCCl)CC[C@H]2[C@@H]3CCC4=CC(=O)C=C[C@]4(C)[C@H]3[C@@H](O)C[C@@]21C [Loteprednol etabonate] | 0.281 | 0.603
27 | Cc1oncc1C(=O)Nc1ccc(C(F)(F)F)cc1 | 0.0504 | 1.25
28 | Cc1cn([C@H]2C=C[C@@H](CO)O2)c(=O)[nH]c1=O | 0.779 | 0.601
29 | COc1ccc2[nH]c([S+]([O-])Cc3ncc(C)c(OC)c3C)nc2c1 (centres undefined) | 0.481 | 1.2
30 | CN(C)CCC(c1ccccc1)c1ccccn1 (centres undefined) | 0.504 | 0.799
31 | C[N+](C)(C)CC(=O)O | 0.229 | 0.899
32 | COc1ccc2c3c1O[C@H]1C[C@@H](O)C=C[C@@]31CCN(C)C2 | 0.508 | 0.677
33 | CCN(CC)Cc1cc(Nc2ccnc3cc(Cl)ccc23)ccc1O | 0.205 | 0.684
34 | C[N+](C)(C)CCOP(=O)(O)OP(=O)([O-])OC[C@H]1O[C@@H](n2ccc(N)nc2=O)[C@H](O)[C@@H]1O | 0.342 | 0.78
35 | CCN(CC)C(=O)C1(c2ccccc2)CC1CN (centres undefined) | 0.155 | 0.617
36 | CCOC(=O)c1ncn2c1CN(C)C(=O)c1cc(F)ccc1-2 | 0.408 | 0.611
37 | Cc1ccc(=O)n(-c2ccccc2)c1 [Pirfenidone] | 0.368 | 0.778
